PubChem BioAssay AID2189 (The Scripps Research Institute Molecular Screening Center, 2009)
Some of the results follow. Activity calls are given as the source filed them. Cut-off read from the data, not from the text of the source: active = inhibition above about 4.9%; inactive = the rest.

test system: metallo-beta-lactamase IMP-1 (Pseudomonas aeruginosa); assay: inhibition of IMP-1 substrate hydrolysis – biochemical, epi-absorbance, hits shared with VIM-2 screen, confirmation (AID 2189); details: purified IMP-1 enzyme, at 5.6 µM, hits give high values;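 note: 0% = enzyme with vehicle and 100% = vehicle without enzyme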

| Compound | inhibition |
| --- | --- |
| Cc1nn(C)cc1N1C(=O)c2cccc3c(N)ccc(c23)C1=O | 29.8% (active) |
| Cc1cc2nc3c(=O)n(Cc4ccccc4)c(=O)[nH]c3nc2cc1N | 13.2% (active) |
| C/C(=N\Nc1ccc(S(N)(=O)=O)cc1[N+](=O)[O-])c1cccs1 | 10.6% (active) |
| COc1cc(/C=C2/SC(=S)N(Cc3ccccc3)C2=O)cc(OC)c1O | 9.27% (active) |
| NC(=O)c1ccc(NC(=O)COC(=O)c2c3c(nc4ccccc24)/C(=C\c2ccc4c(c2)OCO4)CCC3)cc1 | -2.29% (inactive) |
| CN1C(=O)c2cccc3c(N)ccc(c23)C1=O | 36.2% (active) |
| Nc1c(C(=O)c2cccs2)sc2nsc(SCCN3CCCCC3)c12 | 18.4% (active) |
| Oc1ccc2ccc3cccc[n+]3c2c1 | 23.2% (active) |
| c1ccc(-c2nccc(-c3ccc(-n4cnc5ccccc54)cc3)n2)nc1 | 0.59% (inactive) |
| CCC(=C/c1sc2ccc3ccccc3c2[n+]1C)/C=C1\Sc2ccc3ccccc3c2N1C | 27.6% (active) |
| NS(=O)(=O)c1ccc(NC(=O)COC(=O)c2c3c(nc4ccccc24)/C(=C\c2ccc4c(c2)OCO4)CCC3)cc1 | -2.39% (inactive) |
